# Reference: PubChem BioAssay (NCATS)
# Values joined by “and” are separate entries in the source; they are usually repeats but may differ in a detail not shown here. Equal entries are not always repeated. Records with an inconclusive call do not appear. Entries that show only a call come without a potency. Active and inactive are the calls of the source. Calls come from the whole dose curve; as a rule, active = well fitted inhibition curve with a large enough effect; inconclusive = small, poorly fitted or top-dose-only effect; inactive = flat fitted curve, though single readings scatter.
# System: P93_24
# Assay: qHTS profiling for inhibitors of Plasmodium falciparum proliferation (AID 504749); note: nearly all actives have a fitted effect of over 60% in size
# Conditions: P. falciparum in erythrocytes, SYBR Green DNA, 72 h; series mostly up to 28.7 µM
# In short: (§1)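 SYBR Green fluorescence (ex 485 nm, em 535 nm) reports parasite DNA after 72 h compound exposure of infected red cells at 0.3% parasitemia, 2.5% hematocrit; signal normalized to 0.29 uM artemisinin and vehicle wells.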
# Potency is the fitted concentration of half-maximal effect.
row,Structure (SMILES),Potency
1,COc1ccc(OC)c(C(O)C(C)N)c1 (configuration not stated),inactive
2,CCON=O,inactive
3,CCCCCl,inactive
4,COC([CH2][Hg])CNC(=O)c1ccccc1OCC(=O)O (configuration not stated),inactive
5,CC(C)(O)C1C2OC(=O)C1C1(O)CC3OC34C(=O)OC2C14C (configuration not stated),inactive
6,C[CH2][Hg][S]c1ccccc1C(=O)O,2.82 µM (active)
7,O=C1C2CC=CCC2C(=O)N1SC(Cl)(Cl)Cl (configuration not stated),inactive
8,N#CN,inactive
9,O=C1CCCCC1CN1CCCCC1 (configuration not stated),inactive
10,CN1C2CCC1CC(OC(c1ccccc1)c1ccc(Cl)cc1)C2 (configuration not stated),8.91 µM (active)
11,COC1=CC=C2[C@H]3Cc4ccc(OC)c5c4[C@@]2(CCN3C)[C@H]1O5,inactive
12,S=C=S,inactive
13,O=[N+]([O-])C(Br)(CO)CO,inactive
14,COc1ccc2c3c1O[C@H]1C(=O)CC[C@H]4[C@@H](C2)N(C)CC[C@]314,inactive
15,CC(=O)O[C@H]1CC[C@H]2[C@@H]3CCC4=CC(=O)CCC4=C3C=C[C@]12C,inactive
16,O=C1CCO1,inactive
17,O=C(CS(=O)C(c1ccccc1)c1ccccc1)NO (configuration not stated),inactive
18,C=CCN1CC[C@]23c4c5ccc(O)c4O[C@H]2[C@@H](O)C=C[C@H]3[C@H]1C5,inactive

row,Structure (SMILES),Potency
1,O=c1[nH]cc(N(CCCl)CCCl)c(=O)[nH]1,inactive
2,C/C(=C\c1csc(C)n1)[C@@H]1C[C@@H]2O[C@]2(C)CCC[C@H](C)[C@H](O)[C@@H](C)C(=O)C(C)(C)[C@@H](O)CC(=O)O1,0.0035 µM (active)
3,CCC(N)Cc1c[nH]c2ccccc12 (configuration not stated),inactive
4,C#CC(C)(O)CC (configuration not stated),inactive
5,CCCCNCC(O)c1ccc(O)cc1 (configuration not stated),inactive
6,O[C@H]1[C@H]2[C@H](O)CCCN2C[C@H]1O,inactive
7,C=CCN1CCC23c4c5ccc(O)c4O[C@H]2C(=O)CC[C@@]3(O)C1C5 (some centres not stated),inactive
8,CC(=O)OO,inactive
9,[N-]=[N+]=CC(=O)OCC(N)C(=O)O (configuration not stated),inactive
10,CC(C)CCON=O,inactive
11,CC(C)(C)c1cc(O)ccc1O,11.2 µM (active) and 8.91 µM (active)
12,COCC(C)N(C(=O)CCl)c1c(C)csc1C (configuration not stated),inactive
13,CCC1(c2ccccc2)C(=O)NC(=O)NC1=O,inactive
14,C[N+]1(C)C2CCC1CC(OC(=O)c1c[nH]c3ccccc13)C2 (configuration not stated),inactive
15,O=S(=O)(O)c1cc(O)ccc1O,inactive
16,FC(F)OC(F)(F)C(F)Cl (configuration not stated),inactive
17,CNC1(c2ccccc2Cl)CCCCC1=O (configuration not stated),inactive
18,c1ccc2sc(SNC3CCCCC3)nc2c1,inactive

# System: P94_40
# Assay: as above
# Conditions: P. falciparum in erythrocytes, SYBR Green DNA, 72 h; series mostly up to 28.7 µM
# In short: as §1
row,Structure (SMILES),Potency
1,COc1ccc(OC)c(C(O)C(C)N)c1 (configuration not stated),inactive
2,CCON=O,inactive
3,CCCCCl,inactive
4,COC([CH2][Hg])CNC(=O)c1ccccc1OCC(=O)O (configuration not stated),inactive
5,CC(C)(O)C1C2OC(=O)C1C1(O)CC3OC34C(=O)OC2C14C (configuration not stated),inactive
6,C[CH2][Hg][S]c1ccccc1C(=O)O,3.16 µM (active)
7,O=C1C2CC=CCC2C(=O)N1SC(Cl)(Cl)Cl (configuration not stated),inactive
8,N#CN,inactive
9,O=C1CCCCC1CN1CCCCC1 (configuration not stated),inactive
10,CN1C2CCC1CC(OC(c1ccccc1)c1ccc(Cl)cc1)C2 (configuration not stated),10 µM (active)
11,COC1=CC=C2[C@H]3Cc4ccc(OC)c5c4[C@@]2(CCN3C)[C@H]1O5,inactive
12,S=C=S,inactive
13,O=[N+]([O-])C(Br)(CO)CO,inactive
14,COc1ccc2c3c1O[C@H]1C(=O)CC[C@H]4[C@@H](C2)N(C)CC[C@]314,inactive
15,CCCCCCCCOC(=O)c1ccccc1C(=O)OCCCCCCCC,inactive
16,O=C1CCO1,inactive
17,O=C(CS(=O)C(c1ccccc1)c1ccccc1)NO (configuration not stated),inactive
18,C=CCN1CC[C@]23c4c5ccc(O)c4O[C@H]2[C@@H](O)C=C[C@H]3[C@H]1C5,inactive

row,Structure (SMILES),Potency
1,O=c1[nH]cc(N(CCCl)CCCl)c(=O)[nH]1,inactive
2,C/C(=C\c1csc(C)n1)[C@@H]1C[C@@H]2O[C@]2(C)CCC[C@H](C)[C@H](O)[C@@H](C)C(=O)C(C)(C)[C@@H](O)CC(=O)O1,0.0028 µM (active)
3,CCC(N)Cc1c[nH]c2ccccc12 (configuration not stated),inactive
4,C#CC(C)(O)CC (configuration not stated),inactive
5,CCCCNCC(O)c1ccc(O)cc1 (configuration not stated),inactive
6,O[C@H]1[C@H]2[C@H](O)CCCN2C[C@H]1O,inactive
7,C=CCN1CCC23c4c5ccc(O)c4O[C@H]2C(=O)CC[C@@]3(O)C1C5 (some centres not stated),inactive
8,CC(=O)OO,inactive
9,[N-]=[N+]=CC(=O)OCC(N)C(=O)O (configuration not stated),inactive
10,CC(C)CCON=O,inactive
11,CC(C)(C)c1cc(O)ccc1O,7.08 µM (active) and 12.6 µM (active)
12,COCC(C)N(C(=O)CCl)c1c(C)csc1C (configuration not stated),inactive
13,CCC1(c2ccccc2)C(=O)NC(=O)NC1=O,inactive
14,C[N+]1(C)C2CCC1CC(OC(=O)c1c[nH]c3ccccc13)C2 (configuration not stated),inactive
15,O=S(=O)(O)c1cc(O)ccc1O,inactive
16,FC(F)OC(F)(F)C(F)Cl (configuration not stated),inactive
17,CNC1(c2ccccc2Cl)CCCCC1=O (configuration not stated),inactive
18,c1ccc2sc(SNC3CCCCC3)nc2c1,inactive
